# ssDAF12 agonist – S. stercoralis DAF-12 nuclear receptor activators, primary screen, cell-based, luminescence, HEK293, GRIP1 co-expression, lit1-tk-luc. Nuclear hormone receptor DAF-12 (Strongyloides stercoralis). HEK293 ssDAF-12/GRIP1 lit1-tk-luc reporter; % of 3 µM dafachronic acid response. activation, % at 6.8 µM. hit rate 1% among 370,000. AID 652126, 2013;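 active means activation above the mean over all tested compounds plus 3 SD, cut at about 0.9% in these data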;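 further: 0% = DMSO-only wells and 100% = 3 µM delta7-dafachronic acid wells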
# hgDAF12 agonist – H. glycines DAF-12 receptor agonists, primary screen, cell-based, luminescence, HEK293, GAL4 fusion, UAS-luciferase | HEK293 GAL4-hgDAF12 UAS-luciferase reporter, agonist luminescence; normalized to butyrate control | Nuclear hormone receptor DAF-12 (Heterodera glycines), GAL4 fusion | hit rate 1.8% among 370,000 | activation, % at 6.8 µM;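 active means activation above a cutoff set at the mean of all screened compounds plus 3 SD, cut at about 10% in these data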;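 further: 0% = DMSO wells and 100% = sodium butyrate wells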
# DAX1 inh-1 – DAX1 (NR0B1) inhibitors, primary screen, cell-based, HEK293, Gal4-DAX1, luciferase luminescence; hit rate 0.99% among 340,000; inhibition, % at 6.75 µM; HEK293 Gal4-DAX1 luciferase reporter; Nuclear receptor subfamily 0 group B member 1 (Homo sapiens), P51843;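 active means inhibition above the mean over all tested compounds plus 3 SD, cut at about 4.2% in these data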;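 further: 0% = DAX1-transfected cells with DMSO and 100% = empty-vector control cells with DMSO; inhibition shows as a rise in luminescence from relieved DAX1 repression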
# SMARCA2 act – SMARCA2 (BRM) function activators, primary screen, cell-based, luminescence, high throughput. MG213 cells, MMTV-luciferase reporter, dexamethasone, overnight. activation, % at 9.1 µM. hit rate 1% among 370,000; in the data active means activation above about 7.8%;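 further: 0% = vehicle wells and 100% = reference activator wells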
# DAX1 inh-2 – DAX1 (NR0B1) inhibitors on StAR promoter, primary screen, cell-based, luminescence, SF-1 (NR5A1), full-length DAX-1. HEK293T StAR-luciferase reporter, SF-1/DAX-1 repression relief. inhibition, % at 6.8 µM. hit rate 1.1% among 370,000;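 active means inhibition above the mean over all tested compounds plus 3 SD, cut at about 3.6% in these data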;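 further: 0% = DAX-1 cells with DMSO and 100% = cells lacking DAX-1 with DMSO; higher inhibition means more luminescence from relief of DAX-1 repression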
# hcDAF-12 act – H. contortus DAF-12 nuclear receptor activators, primary screen, cell-based, luminescence, HEK293, lit1-tk-luc reporter; HEK293 hcDAF-12 lit1-tk-luc reporter; 0% DMSO, 100% Δ7-dafachronic acid; activation, % at 6.8 µM; hit rate 1.4% among 370,000;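 active means activation above the mean of all tested compounds plus 3 SD, cut at about 5.5% in these data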;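 further: 100% = response to 3 µM Δ7-dafachronic acid high control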
# DAX1 inh confirm – DAX1 (NR0B1) inhibitors relieving SF-1 repression, confirmation, cell-based, luminescence, HEK293T, full-length DAX-1, SF-1 activated StAR promoter | hit rate 87% among 2,400 | HEK293T StAR-promoter luciferase reporter, SF-1/DAX-1 repression | shares compounds with DAX1 inh-2 | inhibition, % at 6.8 µM;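 active means inhibition above the average of every tested compound plus 3 SD, cut at about 3.8% in these data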;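 further: 0% = DAX-1 cells with DMSO and 100% = no DAX-1 control cells with DMSO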
# SF1 AF2mut Luc – StAR reporter signal changes without DAX1, counter-screen for DAX1 inhibitor project, cell-based, luminescence, AF-2 mutant SF-1, transactivation | hit rate 78% among 2,400 | shares compounds with DAX1 inh-2 | HEK293 StAR-luciferase, SF-1 AF2 mutant | inhibition, % at 6.8 µM | AID 652136, 2013;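 active means inhibition above the mean of all tested compounds plus 3 SD, cut at about 3% in these data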;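 further: 0% = DAX-1 transfected cells with DMSO and 100% = cells without DAX-1 with DMSO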
# SMARCA2 act conf – SMARCA2 (BRM) function activators, confirmation, cell-based, luminescence, triplicate; shares compounds with SMARCA2 act; MG213 cells, MMTV-luciferase with dexamethasone, overnight; MG213 cells expressing E1A, Rb sequestered; DMSO wells 0%, reference activator 100%; activation, % at 9.1 µM; hit rate 30% among 3,500; AID 652260, 2013;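 active means activation above its plate's cutoff, the mean activation of tested wells plus 3 SD, cut at about 7.9% in these data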
# GAL4-VP16 Luc – GAL4-VP16 luciferase reporter activation, counter-screen for SMARCA2 (BRM) activator project, cell-based, pG5luc, luminescence, high throughput; hit rate 41% among 3,500; HEK293 GAL4-VP16 pG5luc reporter; scaled: DMSO wells 0%, SAHA wells 100%; shares compounds with SMARCA2 act; activation, % at 9.1 µM; AID 686939, 2013;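 active means activation above the solvent-only control well mean plus 3 SD, averaged across control plates, cut at about 5.2% in these data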
# LXR ag – LXR agonists, Gal4 luciferase reporter, confirmation, counter-screen for hcDAF-12 agonist project, cell-based, luminescence, HEK293, H. contortus campaign | HEK293 Gal4-LXR tk-luc reporter, 24 h; normalized: DMSO 0%, positive control 100% | shares compounds with hcDAF-12 act | 3,400 tested, under 10 active | activation, % at 6.8 µM;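 active means mean percent activation of the reporter above a cutoff set as the average over tested compounds plus their standard deviation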
# Target sequence (P55055 whole entry, looked up, the tested form may be a part): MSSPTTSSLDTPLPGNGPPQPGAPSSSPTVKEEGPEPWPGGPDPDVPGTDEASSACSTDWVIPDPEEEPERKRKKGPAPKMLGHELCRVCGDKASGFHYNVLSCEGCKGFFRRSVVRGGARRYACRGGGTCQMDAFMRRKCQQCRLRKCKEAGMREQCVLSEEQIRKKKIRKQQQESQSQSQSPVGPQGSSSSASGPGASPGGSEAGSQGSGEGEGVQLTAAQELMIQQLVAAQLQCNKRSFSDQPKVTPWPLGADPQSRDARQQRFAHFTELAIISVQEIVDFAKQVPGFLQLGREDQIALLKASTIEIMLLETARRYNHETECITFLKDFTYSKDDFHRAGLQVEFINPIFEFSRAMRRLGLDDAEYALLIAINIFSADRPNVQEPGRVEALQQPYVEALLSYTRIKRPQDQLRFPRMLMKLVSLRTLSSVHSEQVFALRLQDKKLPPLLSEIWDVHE
# hcDAF12 conf – H. contortus DAF-12 receptor agonists, confirmation, cell-based, luminescence, HEK293, lit1-tk-luc, triplicate; shares compounds with hcDAF-12 act; HEK293 hcDAF-12 lit1-tk-luc reporter; % of Δ7-dafachronic acid response; activation, % at 6.8 µM; hit rate 61% among 3,400;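 active means mean activation across triplicate tests above the threshold derived from the earlier primary screen, cut at about 5.5% in these data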;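 further: 0% = DMSO only wells and 100% = 3 µM Δ7-dafachronic acid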
# hgDAF12 ag – H. glycines DAF-12 receptor agonists, confirmation, cell-based, luminescence, HEK293, GAL4-LBD fusion; activation, % at 6.8 µM; shares compounds with hgDAF12 agonist; hit rate 80% among 3,300; HEK293 GAL4-hgDAF12 luciferase reporter, agonist mode; percent of butyrate response;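 active means mean activation over triplicate wells above the hit cutoff derived from the earlier primary screen, cut at about 11% in these data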;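 further: 0% = DMSO low control and 100% = 2 mM sodium butyrate high control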
# LXR ag 2 – LXR agonists, Gal4 luciferase reporter, confirmation, counter-screen for hgDAF-12 agonist project, cell-based, luminescence, HEK293, H. glycines campaign; shares compounds with hgDAF12 agonist; 24 h; activation, % at 6.8 µM; 3,300 tested, under 10 active; AID 743051, 2013;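 active means mean activation of the triplicate above a set limit carried over from the primary screen, none filed active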
# Starred values were filed as active, the others as inactive; / = no result given. Rows were chosen to be rich in hits. Some 4.8% of all compounds tested hit in one or more screens of this group.
SMILES,ssDAF12 agonist,hgDAF12 agonist,DAX1 inh-1,SMARCA2 act,DAX1 inh-2,hcDAF-12 act,DAX1 inh confirm,SF1 AF2mut Luc,LXR ag,hcDAF12 conf,hgDAF12 ag,LXR ag 2,others
CC1(C(=O)Nc2cccnc2)Cc2c(-c3cccc(C(F)(F)F)c3)ccnc2O1 (configuration not stated),-2,-2,/,-6,-1,-1,/,/,/,/,/,/,
C/C(=N/NC(=O)c1ccoc1C)c1cccc(NC(=O)C2CC2)c1,1.0*,16*,1,3,6.1*,7.3*,1,0,0,0,0,0,
COc1cc(OC)c2c(=O)cc(-c3ccccc3)oc2c1,-1,16*,4,0,4.7*,3,4.7*,1,/,/,9,0,
COc1cc2ccccc2cc1C(=O)NCC(c1cccs1)N(C)C (configuration not stated),0,15*,2,4,10*,6.4*,12*,7.1*,/,/,16*,1,
COC(=O)c1c(C)oc(C)c1S(=O)(=O)N1CCCCC1,-2,-1,1,-2,-1,-2,/,/,/,/,/,/,
CN1CCN(c2ccc(-c3cccc(NC(=O)COc4ccc(Cl)cc4)c3)nn2)CC1,1,14*,1,3,7.9*,3,4.5*,2,/,/,10,1,

# Screens as filed in PubChem.
